Several values for one entry are separate records, joined by “and”; a condition that tells them apart may be missing. Identical values can stand only once. The panel holds about 79,000 compounds, 15% with a hit somewhere; the sample as a whole holds those more often. Where a structure was tested more than once in an assay, its records may differ in their call. Activity calls are given as the source filed them. Cut-off read from the data, not from the text of the source: active = growth inhibition above about 70%; inactive = the rest.
Assays:
[1] = NCI Yeast Anticancer Drug Screen. Data for the rad52 strain (AID 147);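 note: 0% = growth of vehicle-treated control cultures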; settings: S. cerevisiae rad52 mutant growth inhibition, stronger effect = higher value
Method in brief: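 Compounds are applied to a genetically defined yeast strain lacking normal DNA damage repair, and inhibition of growth is expressed relative to cultures given vehicle only.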

[2] = NCI Yeast Anticancer Drug Screen. Data for the wt1 strain (AID 149);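 note: 0% = growth of vehicle-treated wt1 cultures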; settings: S. cerevisiae wt1 strain (SPY 50644) growth inhibition, stronger effect = higher value
Method in brief: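 Vehicle-normalised growth inhibition; strain wt1; compound exposure.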

[3] = NCI Yeast Anticancer Drug Screen. Data for the rad50EPP+ strain (AID 151);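 note: 0% = growth of vehicle-treated control cultures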; settings: S. cerevisiae rad50 mutant strain, stronger effect = higher value
Method in brief: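 Compounds were applied to the rad50EPP+ yeast strain, which bears a defined DNA repair alteration, and growth inhibition was determined relative to vehicle-treated cultures.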

[4] = NCI Yeast Anticancer Drug Screen. Data for the mgt1 strain (AID 153); settings: S. cerevisiae mgt1 mutant growth inhibition, stronger effect = higher value
Method in brief: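 Strain: mgt1 yeast, one of a set carrying defined DNA damage repair or cell cycle control alterations. Compound-treated growth compared with vehicle.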

[5] = NCI Yeast Anticancer Drug Screen. Data for the rad50 strain (AID 155);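 note: 0% = growth of vehicle-only cultures of the same strain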; settings: S. cerevisiae rad50 strain growth inhibition, stronger effect = higher value
Method in brief: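 A DNA repair-deficient yeast mutant serves as the test organism; compound-induced growth inhibition is calculated against vehicle-treated cells.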

[6] = NCI Yeast Anticancer Drug Screen. Data for the mec2-1 strain (AID 157); settings: S. cerevisiae mec2-1 strain, stronger effect = higher value
Method in brief: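 Strain: mec2-1 (DNA repair/cell cycle alteration). Compound exposure, then growth measured; inhibition expressed relative to vehicle.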

[7] = NCI Yeast Anticancer Drug Screen. Data for the rad14 strain (AID 159);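 note: 0% = growth of vehicle-treated control cultures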; settings: S. cerevisiae rad14 strain growth inhibition, stronger effect = higher value
Method in brief: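 Vehicle-treated cultures served as the baseline for growth inhibition of a DNA repair-mutant yeast strain exposed to each compound.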

[8] = NCI Yeast Anticancer Drug Screen. Data for the sgs1 mgt1 strain (AID 161);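 note: 0% = growth of cultures given vehicle only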; settings: S. cerevisiae sgs1 mgt1 strain, stronger effect = higher value
Method in brief: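 Test agents were incubated with a DNA-repair-mutant yeast strain. Growth was then read and compared against vehicle-treated controls.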

[9] = NCI Yeast Anticancer Drug Screen. Data for the CLN2oe strain (AID 163);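 note: 0% = growth of vehicle-only control cultures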; settings: S. cerevisiae CLN2oe strain, stronger effect = higher value
Method in brief: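 Growth of a genetically modified yeast strain is measured after compound exposure and compared with cultures given vehicle alone.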

[10] = NCI Yeast Anticancer Drug Screen. Data for the cln2 rad14 strain (AID 165);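 note: 0% = growth equal to vehicle treated cultures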; settings: S. cerevisiae cln2 rad14 strain, stronger effect = higher value
Method in brief: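 Compounds are applied to the cln2 rad14 yeast strain, and growth is then compared with that of vehicle-treated cultures to give inhibition.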

[11] = NCI Yeast Anticancer Drug Screen. Data for the bub3 strain (AID 167); settings: S. cerevisiae bub3 mutant strain, stronger effect = higher value
Method in brief: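 Inhibition values come from growth of compound-treated mutant yeast normalised to vehicle-treated controls.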

[12] = NCI Yeast Anticancer Drug Screen. Data for the wt2 strain (AID 169);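 note: 0% = growth of vehicle-treated yeast cultures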; settings: S. cerevisiae wt2 strain growth inhibition, stronger effect = higher value
Method in brief: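 This strain belongs to a panel of yeast strains with defined genetic alterations in DNA damage repair or cell cycle control. Compounds are applied, and growth inhibition is measured against vehicle-treated cultures.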

[13] = NCI Yeast Anticancer Drug Screen. Data for the mlh1 strain (AID 171);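 note: 0% = growth of vehicle-treated control cultures of the same strain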; settings: S. cerevisiae mlh1 strain growth inhibition, stronger effect = higher value
Method in brief: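 Growth of the mutant yeast strain after compound exposure, expressed as inhibition relative to vehicle-only controls.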

[14] = NCI Yeast Anticancer Drug Screen. Data for the sgs1 strain (AID 173);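 note: 0% = growth of vehicle-only control cultures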; settings: S. cerevisiae sgs1 mutant, stronger effect = higher value
Method in brief: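 Growth of a yeast strain bearing a defined genetic alteration is measured after compound treatment. Inhibition is expressed relative to vehicle-only controls.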

[15] = NCI Yeast Anticancer Drug Screen. Data for the mlh1 rad18 strain (AID 175); settings: S. cerevisiae mlh1 rad18 strain growth inhibition, stronger effect = higher value
Method in brief: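 Read-out is yeast growth inhibition, calculated against vehicle-only controls. The compound was applied to a strain engineered with DNA damage repair alterations.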

[16] = NCI Yeast Anticancer Drug Screen. Data for the rad18 strain (AID 177); settings: S. cerevisiae rad18 mutant growth inhibition, stronger effect = higher value
Method in brief: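 Growth of the mutant yeast strain after compound exposure, normalised to vehicle-only cultures.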

[17] = at 5.0 µM (retest, dose inferred, filed as 0.5)
[18] = at 50.0 µM (retest, dose inferred, filed as 5.0)

Measured: growth inhibition

Oc1c(Br)cc(Br)cc1Br
35% (inactive) and 97% (active): [15]; [18]
66.5% (inactive) and 99% (active): [5]; at 50.0 µM
inactive: [1]; at 1.2 µM 5% | [1]; at 3.7 µM 2% | [1]; at 11.0 µM 3% | [1]; at 33.0 µM 30% | [2]; at 1.2 µM -4% | [2]; at 3.7 µM -7% | [2]; at 11.0 µM 2% | [2]; at 33.0 µM 37% | [3]; at 1.2 µM 3% | [3]; at 3.7 µM 12% | [3]; at 11.0 µM 30% | [3]; at 33.0 µM 60% | [4]; at 1.2 µM 12% | [4]; at 3.7 µM 1% | [4]; at 11.0 µM 24% | [4]; at 33.0 µM 52% | [5]; at 1.2 µM 10% | [5]; at 3.7 µM 4% | [5]; [17] 41% and -1% | [5]; at 11.0 µM 5% | [5]; at 33.0 µM 41% | [6]; at 1.2 µM -1% | [6]; at 3.7 µM -7% | [6]; [17] 25% and 4% | [6]; at 11.0 µM 1% | [6]; at 33.0 µM 38% | [7]; at 1.2 µM -2% | [7]; at 3.7 µM 3% | [7]; at 11.0 µM 0% | [7]; at 33.0 µM 36% | [8]; [17] 7% | [9]; at 1.2 µM -14% | [9]; at 3.7 µM 7% | [9]; at 11.0 µM -1% | [9]; at 33.0 µM 21% | [10]; [17] 47% and -11% | [11]; at 1.2 µM -5% | [11]; at 3.7 µM 18% | [11]; [17] 40% and 0% | [11]; at 11.0 µM 24% | [11]; at 33.0 µM 39% | [12]; at 1.2 µM -8% | [12]; at 3.7 µM -9% | [12]; at 11.0 µM -8% | [12]; at 33.0 µM 26% | [13]; at 1.2 µM -3% | [13]; at 3.7 µM -19% | [13]; at 11.0 µM -9% | [13]; at 33.0 µM 22% | [14]; at 1.2 µM 13% | [14]; at 3.7 µM 12% | [14]; at 11.0 µM 6% | [14]; at 33.0 µM 37% | [15]; [17] 41% and 15% | [16]; at 1.2 µM 7% | [16]; at 3.7 µM 1% | [16]; at 11.0 µM 3% | [16]; at 33.0 µM 32%
49% (inactive) and 98.4% (active): [10]; at 50.0 µM
59.5% (inactive) and 98.7% (active): [8]; at 50.0 µM
54% (inactive) and 98% (active): [5]; [18]
active: [1]; at 100.0 µM 88% | [2]; at 100.0 µM 91% | [3]; at 100.0 µM 88% | [4]; at 100.0 µM 82% | [5]; at 100.0 µM 91% | [6]; at 100.0 µM 86% | [7]; at 100.0 µM 77% | [8]; [18] 79% and 99% | [9]; at 100.0 µM 89% | [10]; [18] 87% and 99% | [11]; [18] 86% and 98% | [11]; at 50.0 µM 70.3% and 99.2% | [11]; at 100.0 µM 87% | [12]; at 100.0 µM 84% | [13]; at 100.0 µM 78% | [14]; at 100.0 µM 88% | [16]; at 100.0 µM 88%
59.6% (inactive) and 99% (active): [15]; at 50.0 µM
52% (inactive) and 99.5% (active): [6]; at 50.0 µM
44% (inactive) and 99% (active): [6]; [18]
